According to PubChem BioAssay (NCATS):
Inconclusive results are not listed. The source made the active and inactive calls. Calls follow the shape of the dose curve; as a rule, active = well fitted inhibition curve with a large enough effect; inconclusive = small, poorly fitted or top-dose-only effect; inactive = flat fitted curve, though single readings scatter. Numbered stars: 1 amine (or outer) side, 2 acyl side, 3 side chain; on linkers, the order of the positions; unused ones are H or OH. Bridge positions count the residues as written; N and C are the ends. Square brackets hold non-standard residues; d marks the D form. Peptide text beside a SMILES is read from it. * marks the point of attachment. ξ: configuration not given here. ΔAla(Z-3-ureido) = NC(=O)N/C=C(\N)C(=O)O; ξDab(CH2SO3H) = NC(CCNCS(=O)(=O)O)C(=O)O; X2 = NC1=NC(O)CC(C(N[*:1])C(=O)[*:2])N1; Heptanoyl(6-Me) = CC(C)CCCCC(=O)*; ξβ3hOrn = NCCCC(N)CC(=O)*; Orn = NCCC[CH](N)C(=O)O; Dab = NCC[CH](N)C(=O)O; Dap = NC[CH](N)C(=O)O

How the values were obtained:
Assay in all cases: qHTS profiling for inhibitors of Plasmodium falciparum proliferation (AID 504749); also: nearly all actives have a fitted effect of over 60% in size
Details in all cases: P. falciparum in erythrocytes, SYBR Green DNA, 72 h; series mostly up to 28.7 µM
3D7 = system: 3D7
Outline: (§1)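 Three-day growth assay of blood-stage parasites in erythrocytes (0.3% parasitemia, 2.5% hematocrit) at 37 C, 5% CO2, quantified by SYBR Green DNA staining after overnight detergent lysis.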

ATS95 = system: ATS95
Outline: as §1

CP191 = system: CP191
Outline: as §1

CP215 = system: CP215
Outline: as §1

CP247 = system: CP247
Outline: as §1

CP250 = system: CP250
Outline: as §1

CP256 = system: CP256
Outline: as §1

CP262 = system: CP262
Outline: as §1

CP297 = system: CP297
Outline: as §1

CP335 = system: CP335
Outline: as §1

TAB113 = system: TAB113
Outline: as §1

AS120 = system: AS120
Outline: as §1

Dd2 = system: Dd2
Outline: as §1

ECU = system: ECU
Outline: as §1

HB3 = system: HB3
Outline: as §1

N140 = system: N140
Outline: as §1

P93_24 = system: P93_24
Outline: as §1

P94_40 = system: P94_40
Outline: as §1

PAD = system: PAD
Outline: as §1

TAB165 = system: TAB165
Outline: as §1

Measured: Potency
Potency is read from the fitted curve at half-maximal effect.

CCC1NC(=O)C(NC(=O)c2ncccc2O)C(C)OC(=O)C(c2ccccc2)NC(=O)C2CC(=O)CCN2C(=O)C(Cc2ccccc2)N(C)C(=O)C2CCCN2C1=O (centres undefined)
inactive: 3D7 | ATS95 | CP191 | CP215 | CP247 | CP250 | CP256 | CP262 | CP297 | CP335 | TAB113

NCCCC(N)CC(=O)NC1CNC(=O)C(C2CC(O)N=C(N)N2)NC(=O)/C(=C/NC(N)=O)NC(=O)C(CO)NC(=O)C(CO)NC1=O (stereo not drawn) (ξβ3hOrn-[Dap]SS[ΔAla(Z-3-ureido)][X2]; lactam 1-C; configuration not given here)
not listed: ATS95 | CP215
inactive: all other assays above

CC(C)C[C@H](NC(=O)[C@@H](Cc1c[nH]c2ccccc12)NC(=O)[C@@H](Cc1ccc(O)cc1)NC(=O)[C@@H](CO)NC(=O)[C@@H](Cc1c[nH]c2ccccc12)NC(=O)C(Cc1cnc[nH]1)NC(=O)C1CCC(=O)N1)C(=O)N[C@@H](CCCN=C(N)N)C(=O)N1CCC[C@@H]1C(=O)NCC(N)=O (some centres undefined)
inactive: all assays above

Cn1cc(O)nc1NC(=O)Nc1cccc(Cl)c1
not listed: CP191 | CP250 | CP256 | CP262
inactive: all other assays above

CC(C)C(NC(=O)C(CC(=O)O)NC(=O)C(CCCCN)NC(=O)C(N)CCCN=C(N)N)C(=O)NC(Cc1ccc(O)cc1)C(=O)O (centres undefined) (H-RKDVY-OH; configuration not given here)
inactive: all assays above

CC(=O)OCC(=O)[C@@]1(O)CCC2C3CCC4=CC(=O)CC[C@]4(C)C3=CC[C@@]21C (some centres undefined)
inactive: all assays above

CC1(C)C(/C=C/C=C/C=C/C=C2\N(CCCCS(=O)(=O)O)c3ccc4ccccc4c3C2(C)C)=[N+](CCCCS(=O)(=O)[O-])c2ccc3ccccc3c21
not listed: 3D7 | CP335
inactive: all other assays above

CC(C)CC(NC(=O)C(COC(C)(C)C)NC(=O)C(Cc1ccc(O)cc1)NC(=O)C(CO)NC(=O)C(Cc1c[nH]c2ccccc12)NC(=O)C(Cc1cnc[nH]1)NC(=O)C1CCC(=O)N1)C(=O)NC(CCCN=C(N)N)C(=O)N1CCCC1C(=O)NNC(N)=O (centres undefined)
not listed: TAB113
inactive: all other assays above

CC(C)CC1NC(=O)C(CCCN)NC(=O)C(C(C)C)NC(=O)C2CCCN2C(=O)C(Cc2ccccc2)NC(=O)C(CC(C)C)NC(=O)C(CCCN)NC(=O)C(C(C)C)NC(=O)C2CCCN2C(=O)C(Cc2ccccc2)NC1=O (centres undefined) (cyclo(FPV[Orn]LFPV[Orn]L); configuration not given here)
active: AS120 2.8 nM | ATS95 0.9 nM | CP191 2.8 nM | CP215 1.1 nM | CP247 2.8 nM | CP250 2 nM | CP256 4 nM | CP297 1.2 nM | CP335 0.5 nM | Dd2 1.1 nM | ECU 3.2 nM | HB3 3.5 nM | N140 1.3 nM | P93_24 2 nM | P94_40 0.4 nM | PAD 0.8 nM | TAB113 2.2 nM | TAB165 1.3 nM

C=CC1=C(C(=O)O)N2C(=O)[C@@H](NC(=O)C(N=O)c3csc(N)n3)[C@H]2SC1 (some centres undefined)
inactive: all assays above

O=C(OCC1OC(OC(=O)c2cc(O)c(O)c(OC(=O)c3cc(O)c(O)c(O)c3)c2)[C@@H](OC(=O)c2cc(O)c(O)c(OC(=O)c3cc(O)c(O)c(O)c3)c2)C(OC(=O)c2cc(O)c(O)c(OC(=O)c3cc(O)c(O)c(O)c3)c2)C1OC(=O)c1cc(O)c(O)c(OC(=O)c2cc(O)c(O)c(O)c2)c1)c1cc(O)c(O)c(OC(=O)c2cc(O)c(O)c(O)c2)c1 (some centres undefined)
active: 3D7 2000 nM | AS120 2510 nM | ATS95 2820 nM | CP191 2820 nM | CP215 3790 nM | CP247 2820 nM | CP250 2240 nM | CP256 3550 nM | CP262 4260 nM | CP297 3790 nM | CP335 1690 nM | Dd2 2240 nM | ECU 2240 nM | HB3 2000 nM | N140 2240 nM | P93_24 2510 nM | P94_40 2820 nM | PAD 3550 nM | TAB113 2240 nM | TAB165 2000 nM

CCC(C)C1NC(=O)C(CCNCS(=O)(=O)O)NC(=O)C(NC(=O)C(CCNCS(=O)(=O)O)NC(=O)C(NC(=O)C(CCNCS(=O)(=O)O)NC(=O)CCCCC(C)C)C(C)O)CCNC(=O)C(C(C)O)NC(=O)C(CCNCS(=O)(=O)O)NC(=O)C(CCNCS(=O)(=O)O)NC(=O)C(C(C)CC)NC1=O (centres undefined) ({Heptanoyl(6-Me)}-[ξDab(CH2SO3H)]T[ξDab(CH2SO3H)][Dab][ξDab(CH2SO3H)]II[ξDab(CH2SO3H)][ξDab(CH2SO3H)]T; lactam 4-C; configuration not given here)
not listed: CP215 | CP250 | CP256
inactive: all other assays above

CCC(C)C1NC(=O)C(Cc2ccc(O)cc2)NC(=O)C(N)CSSCC(C(=O)N2CCCC2C(=O)NC(CC(C)C)C(=O)NCC(N)=O)NC(=O)C(CC(N)=O)NC(=O)C(CCC(N)=O)NC1=O (centres undefined)
not listed: CP247
inactive: all other assays above

O=C1/C(=C\c2cccs2)CCC/C1=C/c1cccs1
not listed: CP191 | CP335
inactive: all other assays above

CCC(Oc1ccccc1)C(=O)NC1C(=O)N2C1SC(C)(C)C2C(=O)O (centres undefined)
inactive: all assays above

CNCC(=O)NC(CCCN=C(N)N)C(=O)NC(C(=O)NC(Cc1ccc(O)cc1)C(=O)NC(C(=O)NC(Cc1cnc[nH]1)C(=O)N1CCCC1C(=O)NC(C)C(=O)O)C(C)C)C(C)C (centres undefined)
inactive: all assays above

O=C(O)c1ccccc1-c1c2cc(Br)c(=O)c(Br)c-2oc2c(Br)c(O)c(Br)cc12
not listed: CP297
inactive: all other assays above

NC(=O)CCC1NC(=O)C(Cc2ccccc2)NC(=O)C(Cc2ccc(O)cc2)NC(=O)CCSSCC(C(=O)N2CCCC2C(=O)NC(CCCN=C(N)N)C(=O)NCC(N)=O)NC(=O)C(CC(N)=O)NC1=O (centres undefined)
inactive: all assays above

COc1ccc(-c2nc3ccc(C4=C(C)CC(=O)NN4)cc3[nH]2)cc1
inactive: CP191 | CP250 | CP262 | CP335 | HB3 | P94_40
